Among all 10,000 compounds or so, fewer than 10 were called active. No rule for the calls is given here. A selection follows.
Experiment: Vibrio cholerae motility inhibitors, OD read-out (AID 588778)
Conditions: stronger effect = higher value
[1] = measured here: bacterial viability at 10 ug/mL

Row | SMILES | inhibition (concentration not given here) | inhibition [1]
1 | O=C(Nc1cnccn1)c1cccs1 | 20.3% (inactive) | 10.6%
2 | CCOC(=O)N1CCN(C(=O)c2ccc(C#CC3(O)CCCCC3)cc2)CC1 | -17.2% (inactive) | -5.67%
3 | CC(C)N=C(NS(=O)(=O)c1ccccc1)c1ccccc1 | -3.11% (inactive) | -1.85%
4 | Cc1nc(NC(=O)c2c(F)c(F)c(F)c(F)c2F)ccc1I | 13% (inactive) | 0.675%
5 | COc1ccc2[nH]cc(CCNS(=O)(=O)Cc3ccccc3)c2c1 | 8.63% (inactive) | 0.04%
6 | O=C(NC(=S)NCc1ccccc1)C1CC1 | 12.4% (inactive) | 5.74%
7 | CC(NC(=O)c1ccco1)c1ccc(I)cc1 (stereo unspecified) | 15.8% (inactive) | 23.3%
8 | CSc1cccc(NC(=O)Cn2c(C)c(C=O)c3ccccc32)c1 | 20.7% (inactive) | 5.17%
9 | CC(C)(C)OC(=O)NNC(=O)Nc1ccccc1C(F)(F)F | 15.3% (inactive) | 31.8%
10 | O=C(O)c1ccc(NC(=O)c2ccc(Cl)cc2)c(NC(=O)c2ccc(Cl)cc2)c1 | -7.79% (inactive) | -2.21%
11 | N#Cc1cc2c(nc1SCC1(O)CCCc3ccccc31)CCCC2 (stereo unspecified) | 8.28% (inactive) | -3.11%
12 | COc1ccc(-c2csc3ncnc(Oc4cccc5cccnc45)c23)cc1 | -32.6% (inactive) | -9.37%
13 | COc1cccc2cc(C(=O)Nc3scc(-c4ccc(F)cc4)c3C(=O)OC(C)C)c(=O)oc12 | -22.6% (inactive) | -8.21%
14 | O=[N+]([O-])c1cccc(CN2CCC(N3CCCC3)CC2)c1 | -18.4% (inactive) | -10.2%
15 | NC(=O)C1(N2CCCCC2)CCN(C(=O)CSc2nc3ccccc3o2)CC1 | 4.33% (inactive) | -1.26%
16 | CCN(CC#CCCOC(C)=O)c1ccccc1 | -9.42% (inactive) | -8.17%
17 | O=C(NC(=S)Nc1ccc(Cl)cc1C(F)(F)F)c1ccccc1I | -7.41% (inactive) | -8.11%
18 | COc1cc(C=O)ccc1OC(=O)c1nsc(Cl)c1Cl | 2.31% (inactive) | 2.66%
19 | O=C(NCCSc1ccc(Cl)cc1)Nc1ccccc1 | 52.1% (inactive) | 14.4%
20 | Cc1ccc(F)c(NC(=O)CN2C(=O)CSc3ccccc32)c1 | 16.3% (inactive) | 13.8%
21 | CCCCCOc1ccc(NC(=O)C(=O)NCCN2CCOCC2)cc1 | -4.07% (inactive) | -7.64%
22 | COc1ccc(C(=O)N(Cc2ccc(C)o2)C2CCS(=O)(=O)C2)cc1Cl (stereo unspecified) | 1.9% (inactive) | 1.08%

Row | SMILES | inhibition (concentration not given here) | inhibition [1]
23 | Cc1nnc(SCC(=O)Nc2ccc(Cl)cn2)s1 | -2.25% (inactive) | -0.63%
24 | Cc1ccc(S(=O)(=O)Nc2ccc(C(=O)Nc3nccs3)cc2)cc1 | 4.81% (inactive) | -2.49%
25 | Cn1cnnc1SCC(=O)Nc1ccccn1 | 9.88% (inactive) | 31.7%
26 | Clc1ccc(Cc2nc(-c3cccnc3)no2)cc1 | 5.04% (inactive) | 0.075%
27 | CCOc1cc2c(cc1OCC)C(c1ccc(OC)c(OC)c1)N(c1ccc(C(=O)O)cc1)C(=O)C2 (stereo unspecified) | -8.01% (inactive) | -1.54%
28 | COc1ccc(Br)cc1CNCc1cccs1 | 84.4% (inactive) | 24.4%
29 | C=CCn1c2ccccc2c2nnc(SCC(=O)Nc3cc(C)on3)nc21 | -1.67% (inactive) | -8.05%
30 | CC1=C(C(=O)Nc2nc3ccccc3s2)C(c2ccc(F)cc2)C2=C(CCCC2=O)N1 (stereo unspecified) | -5.34% (inactive) | 0.795%
31 | CC(C)(NO)C(=O)c1ccc(Cl)cc1 | 1.66% (inactive) | -5.03%
32 | CC12CCC(C(=O)NCc3ccccc3Cl)(CC1=O)C2(C)C (stereo unspecified) | 7.42% (inactive) | -6.53%
33 | Cc1cc(NC(=O)COc2cc(C)c(Cl)c(C)c2)no1 | 3.92% (inactive) | -7.52%
34 | CCOc1ccc2ccccc2c1C(=O)NCc1cccs1 | 17.9% (inactive) | 2.9%
35 | O=C(CC1(c2ccc(Cl)cc2)C(=O)c2ccccc2C1=O)N1CCCCC1 | 16% (inactive) | -0.9%
36 | Cc1occc1C(=O)Nc1cc(=O)n(C)c(=O)n1C | 3.62% (inactive) | -1.31%
37 | Cc1c(C(=O)c2ccccc2)c(=O)n(C)c(=O)n1C | -8.62% (inactive) | 1.24%
38 | COc1ccc(OC)c(NC(=O)Cn2c(C)ccc2C)c1 | 5.31% (inactive) | 2.44%
39 | CC12CCC(C(=O)Nc3ccc(SC(F)F)cc3)(CC1=O)C2(C)C (stereo unspecified) | 7.67% (inactive) | 34.3%
40 | S=C(NCc1ccc(Cl)cc1)N1CCC2(CC1)OCCO2 | -10.1% (inactive) | -3.96%
41 | OCCNC(=S)NC1CCCCC1 | -10.2% (inactive) | -4.3%
42 | OCCNC/C=C/c1c(F)c(F)c(F)c(F)c1F | 8.12% (inactive) | 1.91%
43 | O=C(c1ccc(Sc2nnc(Cc3ccccc3)n2-c2ccccc2)c([N+](=O)[O-])c1)N1CCCC1 | -6.85% (inactive) | 7.99%
44 | COc1ccc(NC(=S)Nc2ccccc2OC(F)F)cc1OC | -38% (inactive) | -5%

Row | SMILES | inhibition (concentration not given here) | inhibition [1]
45 | Cc1ccc(OCc2nnc(SCC(=O)N3CCc4ccccc43)n2N)cc1C | -18.2% (inactive) | -12.3%
46 | C=C1C2(C(=O)Nc3nc4ccc(Br)cc4s3)CCC(C2)C1(C)C (stereo unspecified) | -2.38% (inactive) | -1.19%
47 | Cc1cc(Cl)c(OCCOCCn2cnc3ccccc3c2=O)c(Br)c1 | 4.18% (inactive) | -5.62%
48 | Cc1c(N2C(=O)C3C4C=CC(C5CC45)C3C2=O)c(=O)n(-c2ccccc2)n1C (stereo unspecified) | -7.28% (inactive) | -4.46%
49 | COc1ccc(NC(=S)N2CCCC2C(=O)N2CCCC2)cc1 (stereo unspecified) | 41.3% (inactive) | 7.73%
50 | CN(C)C(=O)c1ccccc1C(=O)N(C)C | -3.26% (inactive) | 34.3%
51 | C[C@@H](NC(=O)C1CCN(Cc2cccc(Cl)c2)CC1)c1ccccc1 | 19.5% (inactive) | 5.13%
52 | Cc1cccc(C(=O)Nc2ccc(I)cc2C(=O)N2CCCC2)c1 | -0.8% (inactive) | -1.35%
53 | C=CCn1c(SCC(=O)Nc2c(C)cc(I)cc2C)nnc1-c1ccco1 | 5% (inactive) | -2.52%
54 | COc1cccc(-c2cc(C(F)(F)F)n3ncc(C(=O)OC(C)C)c3n2)c1 | 14.1% (inactive) | 15.9%
55 | Cc1cc(Br)c(NC(=O)CSc2ccc(Cl)cc2)cc1C | -1.15% (inactive) | 5.67%
56 | COc1ccc(N(C)NC(=O)Cc2ccccc2)cc1 | 16.7% (inactive) | 4.27%
57 | O=C(CC(NCc1ccccn1)C(=O)O)Nc1ccc(Cl)cc1 (stereo unspecified) | 4.17% (inactive) | -9.2%
58 | COCc1cc(CN2CCCCC2)c(O)c2ncccc12 | 34% (inactive) | 5.26%
59 | COc1cc(C(=O)Nc2nnc(-c3sccc3C)s2)cc(OC)c1OC | -3.78% (inactive) | -6.72%
60 | OCC(CO)(CO)NCC(O)CN1c2ccccc2Sc2ccccc21 (stereo unspecified) | 3.65% (inactive) | -1.83%
61 | c1cncc(Nc2nc(-c3cccs3)cs2)c1 | 13.2% (inactive) | -2.87%
62 | COc1ccc(Cl)cc1NC(=S)Nc1cccc(C)n1 | -27.1% (inactive) | -16.2%
63 | COc1ccc(C(=O)Nc2ncccc2O)cc1 | 10.3% (inactive) | 2.51%
64 | S=C(NCc1ccco1)NNC(=S)Nc1ccc(Cl)cc1 | 13.3% (inactive) | 5.16%
65 | CCCC(=O)c1ccc(N2CCN(C(=O)c3ccccc3Br)CC2)c(F)c1 | 1.55% (inactive) | 4.06%
66 | COC(=O)C1=CN(c2ccc(F)c(F)c2)C=C(C(=O)OC)C1c1cc(OC)ccc1OC | -1.54% (inactive) | -3.16%

Row | SMILES | inhibition (concentration not given here) | inhibition [1]
67 | Cc1sc(NCc2cc(Cl)ccc2O)nc1-c1ccc(F)cc1 | 14% (inactive) | -2.93%
68 | O=C(Oc1ccc(Cl)cc1Br)c1ccc(F)cc1 | -4.46% (inactive) | -5.02%
69 | COc1c(S(=O)(=O)N2CCCN(S(=O)(=O)c3ccc(Cl)c(Cl)c3OC)CC2)ccc(Cl)c1Cl | 8.96% (inactive) | 22.4%
70 | COc1cc(NC(=O)CS)cc(OC)c1 | -28.8% (inactive) | -11%
71 | CC(CCc1ccccc1)NC(=O)c1cccnc1 (stereo unspecified) | 14.2% (inactive) | -1.57%
72 | CCOc1ccc(-n2nc3ccc(NC(=S)NC(=O)CC)cc3n2)cc1 | -22.2% (inactive) | -6.24%
73 | CC1(C)CC(=O)C2=C(C1)NC(Nc1nc3ccccc3s1)=NC21C(=O)Nc2ccccc21 (stereo unspecified) | 5.23% (inactive) | -0.54%
74 | O=C(CCC(=O)Nc1ccccc1Cl)NNC(=S)NCc1ccco1 | 7.34% (inactive) | 30.6%
75 | O=C(CCCOc1ccc(Cl)cc1Cl)N1CCN(Cc2ccc3c(c2)OCO3)CC1 | 15.4% (inactive) | 5.35%
76 | CCc1[nH]nc2c1C1(CN3CCC1CC3)C(C#N)=C(N)O2 (stereo unspecified) | -3.07% (inactive) | -0.3%
77 | CCN1C(=O)Cc2cc(S(N)(=O)=O)ccc21 | 13.3% (inactive) | 0.76%
78 | O=C(NCCc1ccccc1)c1ccc(CNS(=O)(=O)c2cccc(Cl)c2)cc1 | -4.41% (inactive) | -10.6%
79 | Cc1ccc(NC(NC=O)C(Cl)(Cl)Cl)c(C)c1 (stereo unspecified) | 1.46% (inactive) | 2.8%
80 | CCc1cc(C(=O)OC)c(NC(=O)c2cc(Br)cs2)s1 | 6.03% (inactive) | 1.94%
81 | Cc1cccc(C)c1N1CCN(C(=O)N2CCCCC2)CC1 | 8.63% (inactive) | -4.82%
82 | COc1ccc(-c2csc3ncnc(SCc4c(C)noc4C)c23)cc1 | 24.7% (inactive) | 4.67%
83 | Cc1cc2ccccc2n2c(SCC(=O)c3ccc4c(c3)OCCO4)nnc12 | 0.44% (inactive) | -5.11%
84 | O=C(c1cccs1)N1C(=O)c2cccc3c(S(=O)(=O)N4CCCC4)ccc1c23 | 11.6% (inactive) | -0.47%
85 | CCSc1nnc(NC(=O)c2csc3ccccc23)s1 | -5.35% (inactive) | -4.62%
86 | COc1cc(SC)ccc1C(=O)Nc1cccc(C(F)(F)F)c1 | 0.295% (inactive) | -4.94%
87 | CCOC(=O)c1nnc2ccnn2c1N | -20.5% (inactive) | -4.37%
88 | Cc1csc(NC(=O)CSc2nc3c(c(C(F)(F)F)c2C#N)CCC3)n1 | 4.09% (inactive) | 1.86%

From PubChem BioAssay AID588778 (Southern Research Institute, 2011)
